From PubChem BioAssay
For some of these results: Measured potencies and affinities stand elsewhere. Activity calls are given as the source filed them. Unless noted, no rule for the calls is given here.

Columns and labels:
[1] = antimalarial activity against Dd2 strain (AID 2302;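 active = growth inhibition above 50% at the single 2 µM test dose, taken to imply half-maximal potency below 2 µM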;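 also: 0% = DMSO untreated growth and 100% = chloroquine plus artemisinin killed control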); conditions: P. falciparum Dd2 in RBCs, LDH growth readout, 72 h; at 2 µM; stronger effect = higher value
[2] = HepG2 cytotoxicity, primary screen, cytotoxicity control for P. falciparum antimalarial project, cell-based, ATP luminescence (AID 2303;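 active = inhibition above 50%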;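 also: 0% = DMSO wells and 100% = digitonin-killed cells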); conditions: HepG2 viability, 24-48 h, at 10 µM, stronger effect = higher value
[3] = target: L-lactate dehydrogenase (Plasmodium falciparum (isolate CDC / Honduras)) (UniProt Q27743); test: PfLDH activity inhibition – cell lysate, 3D7 strain, counter-screen for P. falciparum growth inhibition project (AID 2304);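 also: 0% = vehicle and 100% = reference inhibitor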; conditions: P. falciparum 3D7 crude extract, LDH APAD/NBT absorbance; at 2 µM; stronger effect = higher value
L-lactate dehydrogenase (Plasmodium falciparum (isolate CDC / Honduras)), sequence (Q27743 whole entry, looked up): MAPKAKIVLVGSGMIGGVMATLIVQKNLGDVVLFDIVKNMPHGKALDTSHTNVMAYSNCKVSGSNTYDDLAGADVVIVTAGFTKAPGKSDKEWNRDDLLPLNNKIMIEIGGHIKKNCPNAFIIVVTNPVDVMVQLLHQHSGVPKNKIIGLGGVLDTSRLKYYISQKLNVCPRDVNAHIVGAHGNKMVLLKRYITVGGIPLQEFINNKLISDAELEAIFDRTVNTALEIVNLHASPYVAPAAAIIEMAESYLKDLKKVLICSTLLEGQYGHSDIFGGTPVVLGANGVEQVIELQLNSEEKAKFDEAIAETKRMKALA

[4] = inhibition of 3D7 malaria parasite growth – strain 3D7 (AID 2306);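 also: 0% = DMSO wells and 100% = chloroquine plus artemisinin control wells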; conditions: P. falciparum 3D7 erythrocytic growth, LDH absorbance, 72 h; at 2 µM; stronger effect = higher value
[5] = target: Calcium-dependent protein kinase 1 (Plasmodium falciparum (isolate 3D7)) (UniProt P62344); test: PfCDPK1 kinase inhibitors, biochemical, TCAMS library (AID 1159585; cut-off not given, nearly all actives have IC50 up to about 0.98 µM;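 also: inhibitors leave more ATP so luminescence rises with inhibition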); conditions: recombinant PfCDPK1, Kinase-Glo ATP depletion luminescence
Calcium-dependent protein kinase 1 (Plasmodium falciparum (isolate 3D7)), sequence (P62344 whole entry, looked up): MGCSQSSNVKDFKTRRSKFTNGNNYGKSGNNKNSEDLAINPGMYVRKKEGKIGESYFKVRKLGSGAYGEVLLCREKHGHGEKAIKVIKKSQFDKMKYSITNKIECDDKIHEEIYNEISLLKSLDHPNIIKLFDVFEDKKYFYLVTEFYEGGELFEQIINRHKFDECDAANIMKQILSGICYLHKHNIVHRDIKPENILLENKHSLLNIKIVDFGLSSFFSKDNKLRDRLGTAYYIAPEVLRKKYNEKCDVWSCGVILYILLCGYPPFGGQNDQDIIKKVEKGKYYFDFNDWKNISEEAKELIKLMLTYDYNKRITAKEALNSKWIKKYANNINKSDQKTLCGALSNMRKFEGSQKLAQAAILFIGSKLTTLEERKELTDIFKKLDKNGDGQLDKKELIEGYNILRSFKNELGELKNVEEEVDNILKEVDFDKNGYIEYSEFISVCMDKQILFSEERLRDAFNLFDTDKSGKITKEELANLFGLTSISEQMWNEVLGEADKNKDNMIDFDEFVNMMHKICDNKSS

[6] = target: Plasmodium falciparum protein kinase 6 (PK6, PF3D7_1337100) (UniProt Q8IDW1); test: PfPK6 kinase inhibitors, biochemical, TCAMS library (AID 1159586); conditions: recombinant PfPK6, Kinase-Glo ATP depletion luminescence
Plasmodium falciparum protein kinase 6 (PK6, PF3D7_1337100), sequence (Q8IDW1 1-305): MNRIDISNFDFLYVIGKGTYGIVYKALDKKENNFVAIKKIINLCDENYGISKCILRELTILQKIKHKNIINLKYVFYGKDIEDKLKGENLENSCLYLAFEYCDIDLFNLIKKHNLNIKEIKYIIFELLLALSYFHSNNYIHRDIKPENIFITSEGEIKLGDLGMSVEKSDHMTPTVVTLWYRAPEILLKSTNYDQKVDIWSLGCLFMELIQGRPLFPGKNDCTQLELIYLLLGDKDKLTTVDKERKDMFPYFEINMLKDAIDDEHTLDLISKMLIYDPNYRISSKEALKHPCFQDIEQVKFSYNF

[7] = target: Protein kinase 7 (PK7), Plasmodium falciparum 3D7 (PF3D7_0213400) (UniProt Q7YTF7); test: inhibition of Plasmodium PK7 catalytic activity – biochemical, TCAMS antimalarial set, Kinase-Glo luminescence (AID 1159587); conditions: recombinant PfPK7, Kinase-Glo ATP depletion luminescence
Protein kinase 7 (PK7), Plasmodium falciparum 3D7 (PF3D7_0213400), sequence (Q7YTF7 1-343): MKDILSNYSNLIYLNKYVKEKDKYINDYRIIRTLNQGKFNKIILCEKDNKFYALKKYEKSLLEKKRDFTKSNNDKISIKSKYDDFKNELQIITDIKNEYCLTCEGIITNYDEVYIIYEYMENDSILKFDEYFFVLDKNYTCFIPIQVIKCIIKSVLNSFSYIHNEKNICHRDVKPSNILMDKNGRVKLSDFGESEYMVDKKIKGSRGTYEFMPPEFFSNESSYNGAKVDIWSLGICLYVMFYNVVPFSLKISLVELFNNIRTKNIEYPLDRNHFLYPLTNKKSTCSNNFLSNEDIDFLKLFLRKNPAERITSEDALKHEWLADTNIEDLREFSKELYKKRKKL

[8] = target: Calcium-dependent protein kinase 4 (Plasmodium falciparum (isolate 3D7)) (UniProt Q8IBS5); test: PfCDPK4 kinase inhibitors, biochemical, TCAMS library (AID 1159588; cut-off not given, nearly all actives have IC50 up to about 0.91 µM); conditions: recombinant PfCDPK4, Kinase-Glo ATP depletion luminescence
Calcium-dependent protein kinase 4 (Plasmodium falciparum (isolate 3D7)), sequence (Q8IBS5 whole entry, looked up): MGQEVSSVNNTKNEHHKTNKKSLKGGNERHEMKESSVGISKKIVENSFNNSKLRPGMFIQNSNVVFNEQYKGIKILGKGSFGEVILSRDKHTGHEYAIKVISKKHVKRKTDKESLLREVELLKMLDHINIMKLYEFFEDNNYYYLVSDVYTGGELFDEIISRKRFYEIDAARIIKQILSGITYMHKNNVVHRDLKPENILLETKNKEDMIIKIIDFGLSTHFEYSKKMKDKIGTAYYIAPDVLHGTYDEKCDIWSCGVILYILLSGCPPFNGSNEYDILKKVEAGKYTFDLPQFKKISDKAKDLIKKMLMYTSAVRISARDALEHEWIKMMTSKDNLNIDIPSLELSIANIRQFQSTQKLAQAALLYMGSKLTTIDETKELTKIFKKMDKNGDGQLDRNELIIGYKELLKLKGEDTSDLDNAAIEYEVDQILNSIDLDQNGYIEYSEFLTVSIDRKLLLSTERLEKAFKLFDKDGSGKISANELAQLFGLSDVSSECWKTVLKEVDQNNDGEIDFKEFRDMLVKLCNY

COc1ccc(C(=O)NC(c2ccc(Cl)cc2Cl)c2cc(Cl)c3cccnc3c2O)cc1 (stereo not drawn)
active: growth inhibition [4] 84%
inactive: growth inhibition [1] 48% | inhibition [2] 46% | inhibition [3] 2% | outcome [5] | outcome [6] | outcome [7] | outcome [8]

CC1CCC(NC(=O)c2nn(-c3ccc(Cl)cc3)c(=O)c3ccccc23)CC1 (stereo not drawn)
active: growth inhibition [1] 67% | growth inhibition [4] 91%
inactive: inhibition [2] 3% | inhibition [3] -3% | outcome [5] | outcome [6] | outcome [7] | outcome [8]

CCNc1cc(C(=O)N[C@@H](Cc2ccccc2)[C@H](O)CNCc2cccc(-n3ccnc3)c2)cc(N2CCCC2=O)c1
active: growth inhibition [1] 96% | growth inhibition [4] 99%
inactive: inhibition [2] 1% | inhibition [3] 1% | outcome [5] | outcome [6] | outcome [7] | outcome [8]

CCC(=O)OC(CCN(CC)CC)(c1ccccc1)c1ccccc1
inactive: growth inhibition [1] 6% | inhibition [2] 30% | inhibition [3] 4% | outcome [5] | outcome [6] | outcome [7] | outcome [8]
active: growth inhibition [4] 98%

COc1ccc(-c2ccc(NC(=O)c3ccc(Cl)cc3)cc2)cc1CN1CCC(O)CC1
active: growth inhibition [4] 89%
inactive: growth inhibition [1] 15% | inhibition [2] 20% | inhibition [3] 5% | outcome [5] | outcome [6] | outcome [7] | outcome [8]

O=C(N[C@@H](Cc1ccccc1)C(=O)NCCN1CCCCC1)c1ccc(O)c(-c2cccc(C(F)(F)F)c2)c1
active: growth inhibition [4] 92%
inactive: growth inhibition [1] 3% | inhibition [2] 0% | inhibition [3] 7% | outcome [5] | outcome [6] | outcome [7] | outcome [8]

CS(=O)(=O)c1ccc(CCNCc2ccc(-c3ccc(CNC4CCN(Cc5ccccc5)CC4)cc3)nc2)cc1
inactive: inhibition [2] 32% | inhibition [3] 3% | outcome [5] | outcome [6] | outcome [7] | outcome [8]
active: growth inhibition [1] 100% | growth inhibition [4] 101%

Cc1cc(C)cc(N2C(N)=NC(N)=NC2(C)C)c1
inactive: growth inhibition [1] 6% | inhibition [3] -4% | outcome [5] | outcome [6] | outcome [7] | outcome [8]
active: inhibition [2] 58% | growth inhibition [4] 93%

COc1cc(NCC(O)CNc2cc(OC)c3ccccc3n2)nc2ccccc12
inactive: inhibition [2] 42% | inhibition [3] 5% | outcome [5] | outcome [6] | outcome [7] | outcome [8]
active: growth inhibition [1] 93% | growth inhibition [4] 100%

CSC1=NC(=Nc2c(C)cccc2C)C2(CCCCC2)N1c1ccccc1Cl
inactive: inhibition [2] 22% | inhibition [3] -6% | outcome [5] | outcome [6] | outcome [7] | outcome [8]
active: growth inhibition [1] 57% | growth inhibition [4] 95%

COc1ccc2c(=O)c(I)c(C)[nH]c2c1
inactive: inhibition [2] 27% | inhibition [3] 4% | outcome [5] | outcome [6] | outcome [7] | outcome [8]
active: growth inhibition [1] 96% | growth inhibition [4] 96%

O=C(Nc1cc(Cl)cc(Cl)c1)Nc1ccnc2ccccc12
inactive: inhibition [2] 15% | inhibition [3] -2% | outcome [5] | outcome [6] | outcome [7] | outcome [8]
active: growth inhibition [1] 65% | growth inhibition [4] 96%

COc1ccccc1N1CCN(CCCCNC(=O)c2ccc(NC(=O)c3ccc(OC(F)(F)F)cc3)cc2)CC1
active: growth inhibition [4] 100%
inactive: growth inhibition [1] 39% | inhibition [2] 29% | inhibition [3] -6% | outcome [5] | outcome [6] | outcome [7] | outcome [8]

CNC(=O)/C=C/c1cc(NC(=O)Nc2ccnc3c(Br)cccc23)ccc1OC
active: growth inhibition [1] 68% | growth inhibition [4] 95%
inactive: inhibition [2] 12% | inhibition [3] 1% | outcome [5] | outcome [6] | outcome [7] | outcome [8]

CCCN1CCN(CCCNC(=O)c2cc3c(Cl)nc4ccc(C)cc4c3s2)CC1
inactive: growth inhibition [1] 27% | inhibition [2] 18% | inhibition [3] 0% | outcome [5] | outcome [6] | outcome [7] | outcome [8]
active: growth inhibition [4] 97%

CC(C)c1ccc(NC(=O)Nc2ccc(CCNCCCc3ccccc3)cc2)cc1
inactive: inhibition [2] 22% | inhibition [3] 1% | outcome [5] | outcome [6] | outcome [7] | outcome [8]
active: growth inhibition [1] 56% | growth inhibition [4] 101%

Cc1ccccc1C1CCN(C2CCC(NC(=O)c3ccc(-c4cccc(C(F)(F)F)c4)o3)CC2)CC1 (stereo not drawn)
active: growth inhibition [1] 101% | inhibition [2] 56% | growth inhibition [4] 99%
inactive: inhibition [3] -2% | outcome [5] | outcome [6] | outcome [7] | outcome [8]

Cc1cc(N2CCC(C)CC2)nc2cc(O)ccc12
inactive: growth inhibition [1] 41% | inhibition [2] 31% | inhibition [3] -1% | outcome [5] | outcome [6] | outcome [7] | outcome [8]
active: growth inhibition [4] 89%

COc1ccc2c(NN=Cc3ccncc3)ccnc2c1
active: growth inhibition [4] 95%
inactive: growth inhibition [1] 6% | inhibition [2] -12% | inhibition [3] -3% | outcome [5] | outcome [6] | outcome [7] | outcome [8]

Nc1ncnc2cc(-c3cccc(NC(=O)Nc4ccccc4)c3)sc12
inactive: growth inhibition [1] 33% | inhibition [2] 4% | inhibition [3] 9% | outcome [5] | outcome [6] | outcome [7] | outcome [8]
active: growth inhibition [4] 94%

CC(C)(C)OC(=O)N1CCC(C2CCN(C(=O)OC(C)(C)C)CC2)CC1
inactive: growth inhibition [1] 28% | inhibition [2] -6% | inhibition [3] 1% | outcome [5] | outcome [6] | outcome [7] | outcome [8]
active: growth inhibition [4] 86%

CC(=O)c1cc(N2CCOCC2)ccc1N
inactive: growth inhibition [1] 43% | inhibition [2] 7% | inhibition [3] 3% | outcome [5] | outcome [6] | outcome [7] | outcome [8]
active: growth inhibition [4] 91%

O=[N+]([O-])c1cccc(-c2ccc(C=NNc3cc(N4CCCC4)nc(N4CCCC4)n3)o2)c1
active: growth inhibition [1] 67% | growth inhibition [4] 100%
inactive: inhibition [2] -6% | inhibition [3] 0% | outcome [5] | outcome [6] | outcome [7] | outcome [8]

CC(C)(C)c1ccc(CNC(=O)c2ccc(-c3nc4ccc(Cl)cc4[nH]3)cc2)cc1
inactive: growth inhibition [1] 2% | inhibition [2] 14% | inhibition [3] -2% | outcome [5] | outcome [6] | outcome [7] | outcome [8]
active: growth inhibition [4] 93%

CC(=O)Nc1nc(C(=O)Nc2ccc(-c3ccc(-c4nc5ccccc5[nH]4)cc3)cc2)cs1
active: growth inhibition [1] 53% | growth inhibition [4] 100%
inactive: inhibition [2] 38% | inhibition [3] -5% | outcome [5] | outcome [6] | outcome [7] | outcome [8]

COc1cc2c(=O)c(Cc3ccc(Cl)cc3)c(C)[nH]c2cc1F
inactive: growth inhibition [1] 28% | inhibition [2] 13% | inhibition [3] 1% | outcome [5] | outcome [6] | outcome [7] | outcome [8]
active: growth inhibition [4] 85%

CCCNC(=O)C1CCN(C(c2ccccc2)c2ccc(Cl)c(Cl)c2)CC1 (stereo not drawn)
active: growth inhibition [1] 90% | growth inhibition [4] 90%
inactive: inhibition [2] 15% | inhibition [3] 1% | outcome [5] | outcome [6] | outcome [7] | outcome [8]

COc1ccc2nccc(N(C)CC3(O)CCN(CCc4ccc5c(c4)OCCO5)CC3)c2n1
active: growth inhibition [1] 96% | growth inhibition [4] 100%
inactive: inhibition [2] 15% | inhibition [3] -3% | outcome [5] | outcome [6] | outcome [7] | outcome [8]

Cc1cc(-c2cnc(N)c(-c3ccc(N4CCN(C)CC4)cc3)c2)cc(C)c1O
active: growth inhibition [1] 99% | growth inhibition [4] 101%
inactive: inhibition [2] 3% | inhibition [3] -5% | outcome [5] | outcome [6] | outcome [7] | outcome [8]

Brc1ccc(Nc2nc3ccccc3nc2Nc2ccc(Br)cc2)cc1
active: growth inhibition [1] 100% | growth inhibition [4] 101%
inactive: inhibition [2] 18% | inhibition [3] -2% | outcome [5] | outcome [6] | outcome [7] | outcome [8]

COc1ccc(NC(=O)CCNc2cc(C)nc(NCCc3ccc(F)cc3)n2)cc1
inactive: growth inhibition [1] 3% | inhibition [2] 27% | inhibition [3] 1% | outcome [5] | outcome [6] | outcome [7] | outcome [8]
active: growth inhibition [4] 98%

Cc1ccc(Oc2ccccc2NC(=O)CCc2nc3ccccc3c(=O)[nH]2)cc1
inactive: inhibition [2] 3% | inhibition [3] -3% | outcome [5] | outcome [6] | outcome [7] | outcome [8]
active: growth inhibition [1] 99% | growth inhibition [4] 100%

Cc1nc(-c2cccc(Nc3nccc(NCC(O)c4cccc(C(F)(F)F)c4)n3)c2)cs1 (stereo not drawn)
inactive: inhibition [2] 14% | inhibition [3] 0% | outcome [5] | outcome [6] | outcome [7] | outcome [8]
active: growth inhibition [1] 99% | growth inhibition [4] 100%

COc1ccc(CCNc2ccnc3cc(Cl)ccc23)cc1OC
active: growth inhibition [1] 92% | growth inhibition [4] 101%
inactive: inhibition [2] 4% | inhibition [3] -7% | outcome [5] | outcome [6] | outcome [7] | outcome [8]

O=C(Nc1ccc(C(F)(F)F)cc1)NC1CCN(c2ccnc3ccccc23)CC1
active: growth inhibition [1] 62% | growth inhibition [4] 103%
inactive: inhibition [2] 46% | inhibition [3] -2% | outcome [5] | outcome [6] | outcome [7] | outcome [8]

O=C(Nc1ccc(C(F)(F)F)cc1)c1cc(Br)cnc1NCCCn1ccnc1
inactive: inhibition [2] 32% | inhibition [3] 2% | outcome [5] | outcome [6] | outcome [7] | outcome [8]
active: growth inhibition [1] 98% | growth inhibition [4] 99%

O=C(Nc1ccc(Cn2ncc(N3CCCNCC3)c(Cl)c2=O)cc1)Nc1cccc(Oc2ccccc2)c1
active: growth inhibition [4] 81%
inactive: growth inhibition [1] 41% | inhibition [2] 8% | inhibition [3] -5% | outcome [5] | outcome [6] | outcome [7] | outcome [8]

CS(=O)(=O)c1ccccc1CNC(=O)c1cccc(-c2ccc(-c3nc4ccc(C(F)(F)F)cc4[nH]3)cc2)c1
inactive: growth inhibition [1] 7% | inhibition [3] 3% | outcome [5] | outcome [6] | outcome [7] | outcome [8]
active: inhibition [2] 86% | growth inhibition [4] 95%

O=C(Nc1ccc(-c2ccccc2)s1)N[C@H]1CCN(Cc2ccc(OCCCN3CCCCC3)cc2)C1
inactive: growth inhibition [1] 40% | inhibition [2] 5% | inhibition [3] -6% | outcome [5] | outcome [6] | outcome [7] | outcome [8]
active: growth inhibition [4] 102%

Cc1ccc(NC(=O)c2cccc(CN3CCCN(Cc4cccc(O)c4)CC3)c2)cc1F
inactive: growth inhibition [1] 45% | inhibition [2] 20% | inhibition [3] -5% | outcome [5] | outcome [6] | outcome [7] | outcome [8]
active: growth inhibition [4] 99%

O=C(Nc1ccc(-c2cccc(-c3nc4ccc(C(F)(F)F)cc4[nH]3)c2)cc1)c1ccoc1
active: inhibition [2] 52% | growth inhibition [4] 96%
inactive: growth inhibition [1] 13% | inhibition [3] -9% | outcome [5] | outcome [6] | outcome [7] | outcome [8]
